{"source": "PubChem BioAssay AID1220", "about": "(Sanford-Burnham Center for Chemical Genomics, 2008)", "note": "Screen size: about 190,000 compounds; about 1,300 (0.68%) were called active. Only a selection was taken, and actives are over-represented in it overall. A number with no mark means an inactive call. No stated cut-off is given here; in the data, active means inhibition above about 50%; inactive means the rest."}
{"target": "Mannose-6-phosphate isomerase (Homo sapiens) (UniProt P34949)", "sequence (P34949 whole entry, looked up)": "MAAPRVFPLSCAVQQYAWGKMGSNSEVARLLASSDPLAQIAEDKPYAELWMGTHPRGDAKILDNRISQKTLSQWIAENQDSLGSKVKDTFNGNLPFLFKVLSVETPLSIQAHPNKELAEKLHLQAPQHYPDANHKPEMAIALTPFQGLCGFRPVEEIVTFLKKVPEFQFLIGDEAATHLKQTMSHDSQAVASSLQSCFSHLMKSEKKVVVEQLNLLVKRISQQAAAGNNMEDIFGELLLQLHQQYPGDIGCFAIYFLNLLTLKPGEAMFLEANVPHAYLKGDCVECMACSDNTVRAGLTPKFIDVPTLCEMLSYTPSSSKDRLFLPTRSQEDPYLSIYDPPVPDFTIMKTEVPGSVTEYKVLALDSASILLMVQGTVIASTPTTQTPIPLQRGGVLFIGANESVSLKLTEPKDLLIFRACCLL", "assay": "MPI inhibition at elevated mannose 6-phosphate – biochemical, fluorescence intensity, high mannose 6-phosphate, primary screen (AID 1220)", "conditions": "recombinant PMI enzyme, coupled fluorescence intensity; at 20 µM; stronger effect = higher value"}
{"smiles": "O=C(O)CN(c1ccc2c(c1)OCCO2)S(=O)(=O)c1ccccc1", "inhibition": "-2.6%"}
{"smiles": "COc1ccccc1NC(=O)CN1CCN(c2ccccn2)CC1", "inhibition": "-9%"}
{"smiles": "Oc1ccc2ccccc2c1CNn1cnnc1", "inhibition": "3.1%"}
{"smiles": "CC(C)(C)CC(C)(C)c1ccc(O)c(CN2CCN(CCC#N)CC2)c1", "inhibition": "4.7%"}
{"smiles": "CC(C)N1CC=C2C(C#N)=C(N)C(C#N)(C#N)[C@H](c3ccoc3)[C@H]2C1", "inhibition": "58.4% (active)"}
{"smiles": "O=C(COC(=O)c1cc2c(s1)CCCC2)Nc1ccc(Cl)cn1", "inhibition": "4.6%"}
{"smiles": "O=C(Cn1cnc2c(nnn2Cc2ccc(F)cc2)c1=O)NCc1ccc(F)cc1", "inhibition": "-6.8%"}
{"smiles": "O=C(COc1cccc(C(F)(F)F)c1)N1CCN(c2ccccc2O)CC1", "inhibition": "-5.8%"}
{"smiles": "COc1cc(/C=C(\\C#N)c2nc3ccccc3n2C)cc(OC)c1O", "inhibition": "57% (active)"}
{"smiles": "Cc1oc2c(c1C(=O)N1CCC(C)CC1)C(=O)c1ccccc1C2=O", "inhibition": "54.7% (active)"}
{"smiles": "Nc1ccc2nn(-c3ccccc3)nc2c1", "inhibition": "57.9% (active)"}
{"smiles": "Cc1ccc(N=Cc2sc(O)c3ccccc23)c(C)c1", "inhibition": "2.2%"}
{"smiles": "CCC(Sc1nc(C)cc(C)n1)C(=O)Nc1cc(C)on1", "note": "(stereo not given)", "inhibition": "-8.4%"}
{"smiles": "CCC(=O)NC(c1cccs1)c1cc([N+](=O)[O-])c2cccnc2c1O", "note": "(stereo not given)", "inhibition": "43.9%"}
{"smiles": "Cc1nn(-c2ccccn2)c2c1-c1nc(N)ncc1CC2", "inhibition": "40.6%"}
{"smiles": "C=CCNC(=S)Nc1cccc(N)c1", "inhibition": "57.6% (active)"}
{"smiles": "CCC(CO)NCc1ccc(OCC(=O)Nc2cccc(C(F)(F)F)c2)c(OC)c1", "note": "(stereo not given)", "inhibition": "-1.3%"}
{"smiles": "Cc1cc(C)nc(NS(=O)(=O)c2ccc(Br)s2)c1", "inhibition": "42.1%"}
{"smiles": "Cc1[nH]c2ccccc2c1CCNC(=O)c1c(N)no[n+]1[O-]", "inhibition": "15.2%"}
{"smiles": "CCOc1ccc(NC(=O)NC2CCOC(C)(C)C2)cc1", "note": "(stereo not given)", "inhibition": "11.5%"}
{"smiles": "O=[N+]([O-])c1ccccc1S(=O)(=O)N1CCN(Cc2ccsc2)CC1", "inhibition": "7.8%"}
{"smiles": "O=[N+]([O-])c1ccc2cn(-c3ccccc3)nc2c1", "inhibition": "-4.3%"}
{"smiles": "CCCOc1ccc(N2C(=O)CC(N3CCC(O)(c4cccc(C(F)(F)F)c4)CC3)C2=O)cc1", "note": "(stereo not given)", "inhibition": "7.5%"}
{"smiles": "N#Cc1c2c(c(NCc3ccco3)n3c1nc1ccccc13)CCC2", "inhibition": "50.2% (active)"}
{"smiles": "CC(=O)Nc1ccc2nc(NC(=O)COc3ccc([N+](=O)[O-])cc3)sc2c1", "inhibition": "9.4%"}
{"smiles": "Cn1c(=O)cc(-c2ccccc2)c2ccccc21", "inhibition": "0.3%"}
{"smiles": "CCN1C(=O)/C(=C\\C=C2/C=CC=CN2CC)SC1=S", "inhibition": "65.6% (active)"}
{"smiles": "CCCCNC(=O)c1ccc(N2CCC3(CC2)OCCO3)c([N+](=O)[O-])c1", "inhibition": "2.4%"}
{"smiles": "CCOc1cc(N2CCOCC2)c(OCC)cc1NC(=O)c1ccc(S(C)(=O)=O)cc1", "inhibition": "54.7% (active)"}
{"smiles": "Nc1nc(SCc2c(Cl)cccc2Cl)n[nH]1", "inhibition": "-8.6%"}
{"smiles": "Cc1ccc(C2C(C#N)=C(N)Oc3cc4c(cc32)OCO4)cc1", "note": "(stereo not given)", "inhibition": "0.5%"}
{"smiles": "NC(=O)C1=C[C@H](c2ccccc2)C[C@H](OCc2ccc(CO)cc2)O1", "inhibition": "59.2% (active)"}
{"smiles": "Cc1nnc(N/N=C/c2ccccc2O)n1N", "inhibition": "52.5% (active)"}
{"smiles": "Cc1ccc2c(c1)nnn2C1CCN(S(=O)(=O)c2ccc(C(=O)N3C(C)CCCC3C)cc2)CC1", "note": "(stereo not given)", "inhibition": "53% (active)"}
{"smiles": "Cc1cccc(-n2nnc3c(=O)n(CC(=O)Nc4cc(C)on4)cnc32)c1", "inhibition": "-4.2%"}
{"smiles": "CC(CCc1ccccc1)NC(=O)CN1CCc2ccccc2C1", "note": "(stereo not given)", "inhibition": "3.9%"}
{"smiles": "CCOC(=O)c1c(C)[nH]c(C)c1C(=O)COC(=O)c1ccc(Cl)c(S(N)(=O)=O)c1", "inhibition": "-8.6%"}
{"smiles": "CCOc1ccc(NC2=C(OC)C(=O)c3ccccc3C2=O)cc1", "inhibition": "25.9%"}
{"smiles": "Cc1ccc(C(=O)Nc2ccc(C(=O)N/N=C/c3c[nH]c4ccccc34)cc2)cc1", "inhibition": "11.4%"}
{"smiles": "COC(=O)c1nn(-c2ccc(C)cc2)ccc1=O", "inhibition": "-2.7%"}
{"smiles": "COC(=O)CSc1cc(C)nc2ccc(OC)cc12", "inhibition": "7.7%"}
{"smiles": "CSc1cccc(NC(=S)N(CCCN2CCCC(C)C2)Cc2cccs2)c1", "note": "(stereo not given)", "inhibition": "4.6%"}
{"smiles": "O=C(Oc1cccc2cccnc12)c1ccc2c(c1)OCCO2", "inhibition": "29.5%"}
{"smiles": "O=P(CO)(Cc1ccccc1)Cc1ccccc1", "inhibition": "5%"}
{"smiles": "C=CCOc1cccc(/C=C2\\C(=O)N(Cc3ccc(C)cc3)C(C)=C2C(=O)OC)c1", "inhibition": "10.8%"}
{"smiles": "O=C(O)CCc1c(C(=O)O)[nH]c2ccccc12", "inhibition": "-4.7%"}
{"smiles": "CN1CC=C2C(C#N)=C(N)C(C#N)(C#N)C(CCc3ccccc3)C2C1", "note": "(stereo not given)", "inhibition": "17.3%"}
{"smiles": "O=C(NC1CCCc2ccccc21)c1ccc2c(c1)OCO2", "note": "(stereo not given)", "inhibition": "8.7%"}
{"smiles": "COc1ccc(/C(=C\\Nc2ccc(C)c(C)c2)C(C)=O)cc1OC", "inhibition": "56.5% (active)"}
{"smiles": "O=C(O)CCN1C(=O)/C(=C\\c2ccc(-c3nc4ccccc4s3)o2)SC1=S", "inhibition": "7.1%"}
{"smiles": "Cc1c(NC(=O)CN2CCN(c3ccccc3)CC2)c(=O)n(-c2ccccc2)n1C", "inhibition": "-8.2%"}
{"smiles": "COc1ccc(OC)c(-n2c(N)c(C(=O)NCC3CCCO3)c3nc4ccccc4nc32)c1", "note": "(stereo not given)", "inhibition": "17.6%"}
{"smiles": "O=C(Nc1ccc(F)cc1)c1cccc(N2C(=O)C3C4CCC(C4)C3C2=O)c1", "note": "(stereo not given)", "inhibition": "9.3%"}
{"smiles": "O=C(Nc1cccc2c1CCCC2)c1ccncc1", "inhibition": "-4%"}
{"smiles": "CN1C(=O)/C(=C/C=C2\\SCCN2C)SC1=S", "inhibition": "29.3%"}
{"smiles": "O=C(CCc1ccc(S(=O)(=O)N2CCOCC2)cc1)N/N=C/c1ccc(F)cc1F", "inhibition": "10.5%"}
{"smiles": "CC(=O)c1cccc(NC(=O)c2ccco2)c1", "inhibition": "2.7%"}
{"smiles": "Cc1ccc2nsnc2c1NS(=O)(=O)c1c(C)ccc2nsnc12", "inhibition": "30.6%"}
{"smiles": "CC(=Nc1ccccc1)C1=C(O)CSC1=O", "inhibition": "-2.7%"}
{"smiles": "CCCC(=O)OCCNc1cc(Sc2nc3ccccc3[nH]2)c2nonc2c1[N+](=O)[O-]", "inhibition": "33%"}
